High-throughput results from PubChem.
Hits are enriched below; roughly 5.9% of the tested compounds scored in any of these assays.
Gal4-VP16 FLuc: VP16 counterscreen qHTS for inhibitors of ROR gamma transcriptional activity; Drosophila S2 Gal4-VP16 UAS-luciferase, luminescence, 20 h; Potency, µM (highest dose often 53.6 µM), for the others: at the top dose activity, negative = inhibition, actives largely listed as inhibitors; 310,000 tested, 3.5% active;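 note: Gal4-VP16 expression switched on by copper sulfate through the metallothionein promoter; % is set by controls: 0 for no effect and ±100 for the full control effect; nearly all actives have a fitted effect of over 50% in size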
GLP1R ag: qHTS of GLP-1 Receptor Agonists; Glucagon-like peptide 1 receptor (Homo sapiens), P43220; HEK293 GLP-1R CRE-luciferase, luminescence, 4-6 h; cells express a hypersensitive GLP-1R form; Potency, µM (titrated, usually from 45.6 µM), for inactives: top-dose activation, actives largely listed as activators; 380,000 tested, 0.007% active; AID 624172, 2012; note: % of control where 0% means no effect
GLP-1R inv ag: qHTS of GLP-1 Receptor Inverse Agonists (Inhibition Mode). Potency, µM (highest dose often 38.3 µM), for inactives: top-dose activity change, negative = inhibition, hits mostly inhibitors. 410,000 tested, 1.6% active. HEK293 GLP-1R CRE-luciferase, luminescence, 24 h; GLP-1R form is constitutively active. AID 624417, 2012. Glucagon-like peptide 1 receptor (Homo sapiens), P43220; note: % is set by controls: 0 for no effect and ±100 for the full control effect; nearly all actives have a fitted effect of over 55% in size
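Inverse agonists were sought by their lowering of basal cAMP reporter luciferase output in HEK293 cells stably carrying constitutively active human GLP-1R, after 24 h compound treatment.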
HEK293 tox: qHTS of GLP-1 Receptor Inverse Agonists: Cytotox Screen; 410,000 tested, 0.13% active; HEK293 cAMP-luciferase reporter cells, luminescence, 24 h; Potency, µM (top dose mostly 38.3 µM), without a hit: top-dose activity change, negative = inhibition, actives largely listed as inhibitors;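 note: loss of luciferase light is scored as toxicity; % is set by controls: 0 for no effect and ±100 for the full control effect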
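Luminescence readout: signal drop marks cytotoxicity. Plated cells grew 12 h at 37 °C, 5% CO2, received 23 nL compound for 24 h, then got luciferase reagent, read after 12 min at RT.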
RORgamma inh: qHTS for inhibitors of ROR gamma transcriptional activity | Nuclear receptor ROR-gamma (Mus musculus), P51450 | 310,000 tested, 5.4% active | Drosophila S2 Gal4-RORgamma UAS-luciferase reporter, 20 h | Potency, µM (doses to about 53.6 µM), inactives show at the highest dose activity change, negative = inhibition, actives largely listed as inhibitors; note: % is set by controls: 0 for no effect and ±100 for the full control effect; nearly all actives have a fitted effect of over 60% in size
Target sequence (P51450 whole entry, looked up, the tested form may be a part): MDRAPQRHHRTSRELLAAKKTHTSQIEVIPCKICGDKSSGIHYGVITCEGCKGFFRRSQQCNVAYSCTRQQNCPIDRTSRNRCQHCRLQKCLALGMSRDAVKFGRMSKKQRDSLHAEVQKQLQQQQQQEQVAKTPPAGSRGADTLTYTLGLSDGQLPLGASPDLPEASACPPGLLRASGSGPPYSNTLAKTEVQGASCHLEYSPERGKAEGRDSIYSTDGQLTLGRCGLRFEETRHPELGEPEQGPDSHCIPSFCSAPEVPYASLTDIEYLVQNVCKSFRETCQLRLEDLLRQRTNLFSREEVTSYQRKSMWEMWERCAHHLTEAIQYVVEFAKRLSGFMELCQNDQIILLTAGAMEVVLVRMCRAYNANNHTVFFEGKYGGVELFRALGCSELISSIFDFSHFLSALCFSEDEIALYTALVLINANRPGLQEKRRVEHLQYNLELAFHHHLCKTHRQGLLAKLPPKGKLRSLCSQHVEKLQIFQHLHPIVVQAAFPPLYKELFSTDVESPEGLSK
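Luminescence from a UAS-regulated Photinus luciferase reporter in stably transfected Drosophila Schneider cells is measured; decreased signal marks ROR gamma inhibition. Fusion expression is induced by 700 uM copper sulfate for 20 hr.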
The depositor's hits bear a star; ? = inconclusive; . = not tested or not shown; [ ] = dose if it differs, or a comment. Calls come from the whole dose curve; as a rule, active = well fitted curve in the direction sought with a large enough effect; inconclusive = small, poorly fitted or top-dose-only effect, or another doubt; inactive = no such curve, though single readings can be large; an effect the other way counts as inactive or inconclusive. Potency is the fitted concentration of half-maximal effect.

SMILES	Gal4-VP16 FLuc	GLP1R ag	GLP-1R inv ag	HEK293 tox	RORgamma inh
N#C/C(=C(/O)COC(=O)Cc1c[nH]c2ccccc12)c1nc2ccccc2[nH]1	?	1%	-14%	?	10µM*
Cc1ccc(OCc2n[nH]c(=S)n2N)cc1C	4%	-4%	10%[0.307 µM]	2%[0.307 µM]	7.9µM*
Cc1ccc(C#N)c(SCc2nnc(-c3ccc(Cl)cc3)o2)n1	?	-15%	-54%	172%	3.5µM*
CCC(NC(=S)NCc1ccc(F)cc1)c1ccccc1 (stereo not given)	3.2µM*	-6%	?	?	3.5µM*
C=CCN1C(=O)N/C(=C/c2ccc(C)o2)C1=O	5µM*	-4%	4%	2%	5.6µM*
CCCCn1c(CNC(=O)C23CC4CC(CC(C4)C2)C3)nnc1SC(C)CC (stereo not given)	?	2%	3.5µM*	-15%	?
O=C(NC(=S)Nc1cccc2c(O)cccc12)c1ccco1	-10%	-1%	-6%	-27%	-2%
O=C(NCc1ccccc1Br)c1ccc2c(c1)nc1n2CCOC1	.	.	8%	-2%	.
CCOC(=O)c1cccc(NC(=O)N2CCC(CN3CCCCCC3)CC2)c1	.	.	14%	0%	.
CCc1ccc(NC(=S)Nn2cnnc2)cc1	0%	0%	9%	-3%	1.1µM*
Cc1ccc(S(=O)(=O)Nc2ccc(NS(=O)(=O)c3ccc(C)cc3)c3ncccc23)cc1	5.6µM*	.	.	.	5µM*
Nc1ccc(N)c([N+](=O)[O-])c1	.	1%[96 µM]	.	.	.
Cc1ccc(Nc2cc(C)nc3ccccc23)c(C)c1	.	6%	10µM*	-61%	.
Cc1cc(N2CCN(C)CC2)nc2ccc(NC(=O)Nc3ccccc3Br)cc12	.	.	?	-19%	.
C[C@H]1COC(=O)[C@H]2CCCN2C(=O)[C@@H](C)COC(=O)[C@H]2CCCN2C1=O	-3%[10 µM]	.	.	.	-11%[10 µM]
O=C(N/N=C/c1cc(Br)cc(Br)c1O)c1cccc(N2CCCC2=O)c1	10µM*	9%	?	-7%	3.5µM*
O=C(c1ccccc1)C(CCC(CN1CCOCC1)C(=O)c1ccccc1)CN1CCOCC1 (stereo not given)	7.9µM*	-38%	?	?	?
COC(=O)CSc1nc2cc(OC)ccc2n1C	0%	-2%	9%	0%	-44%
CCCCCn1nc(C)c(/C=N/NC(=O)c2ccoc2C)c1C	8.9µM*	7%	0%	-20%	?
O=C(NC(=S)N1CCN(CCO)CC1)C12CC3CC(CC(C3)C1)C2	-4%	-4%	-5%	-8%	5%
Cc1ccccc1C(=O)NNC1=NCCC1	14µM*	-15%	4%	-9%	13µM*
CCOC(=O)C1=C(C)C(c2ccccc2)NC(=S)N1 (stereo not given)	?	1%	6%	-13%	7.1µM*
NC(N)=NCCC[C@H](N)C(=O)NCC(=O)N[C@@H](CC(=O)O)C(=O)N[C@@H](CO)C(=O)O	-7%	.	.	.	27%
Cc1cc2c(NC(=O)Nc3ccccc3)cccc2nn1	-6%	10%	27%	-12%	-5%
C[C@@H]1C(=O)N(S(=O)(=O)c2ccc([N+](=O)[O-])cc2)[C@H]1c1ccccc1	-2%	.	.	.	-42%
CN(c1ccc(C(=O)Nc2ccc(Cl)cn2)cc1)S(=O)(=O)c1ccccc1	?	-2%	?	3%	-30%
COc1ccc(CC2S/C(=N/N=C/c3ccc(O)cc3)NC2=O)cc1 (stereo not given)	-5%	9%	29%	4%	-32%
